Source: PubChem BioAssay (several laboratories)
Shown are actives, neighbours in structure and some others; about 2.8% of the full set was active somewhere.
HSP90 inh: HSP90 refolding inhibition in rabbit reticulocyte lysate; luciferase refolding luminescence, 3 h; inhibition, % at 5.6 µM; hit rate 0.91% among 290,000;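 active = inhibition above the screen-wide mean plus 3 SD, computed separately per campaign, cut at about 16% in these data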;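 also: 0% = DMSO wells and 100% = 60 µM geldanamycin wells; inhibitors lower the luminescence because luciferase stays unfolded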
SENP8 block-1: inhibitors of human SENP8 protease; hit rate 1.2% among 330,000; purified SENP8, Z-RLRGG-aminoluciferin cleavage, luminescence; inhibition, % at 10 µM; in the data active = inhibition above about 50%
Target sequence (Q96LD8 whole entry, looked up): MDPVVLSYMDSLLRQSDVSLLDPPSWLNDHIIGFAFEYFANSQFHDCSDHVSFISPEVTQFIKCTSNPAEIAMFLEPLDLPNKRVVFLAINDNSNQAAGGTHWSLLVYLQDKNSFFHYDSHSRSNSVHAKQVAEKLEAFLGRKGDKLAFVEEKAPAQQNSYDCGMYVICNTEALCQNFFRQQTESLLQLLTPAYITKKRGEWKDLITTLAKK
SENP8 block-2: inhibitors of human SENP8 protease | inhibition, % at 20 µM | AID 602440 | hit rate 0.64% among 360,000 | Q96LD8 | recombinant SENP8, Nedd8 substrate fluorescence; in the data active = inhibition mostly above about 40%, no sharp cut-off; inactive = mostly below about 27%
SENP6 inh: blocks the human protease SENP6; inhibition, % at 10 µM; Q9GZR1; AID 2599; hit rate 1.8% among 330,000; Recombinant SENP6 catalytic domain, aminoluciferin luminescence;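 active = inhibition above about 50% at the single tested dose, limit read from the data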;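 also: plate controls were DMSO wells with enzyme for no effect and DMSO wells lacking enzyme for full effect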
SENP7 block: SENP7 protease inhibition. Q9BQF6. recombinant SENP7, Z-RLRGG-aminoluciferin luminescence, 40 min. inhibition, % at 5 µM. hit rate 1.5% among 330,000;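 active = inhibition above about 50% at the single test dose, limit read from the data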;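 also: plate controls were DMSO with enzyme for no effect and no enzyme buffer wells for full effect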
Target sequence (Q9BQF6 706-1050 limits assumed): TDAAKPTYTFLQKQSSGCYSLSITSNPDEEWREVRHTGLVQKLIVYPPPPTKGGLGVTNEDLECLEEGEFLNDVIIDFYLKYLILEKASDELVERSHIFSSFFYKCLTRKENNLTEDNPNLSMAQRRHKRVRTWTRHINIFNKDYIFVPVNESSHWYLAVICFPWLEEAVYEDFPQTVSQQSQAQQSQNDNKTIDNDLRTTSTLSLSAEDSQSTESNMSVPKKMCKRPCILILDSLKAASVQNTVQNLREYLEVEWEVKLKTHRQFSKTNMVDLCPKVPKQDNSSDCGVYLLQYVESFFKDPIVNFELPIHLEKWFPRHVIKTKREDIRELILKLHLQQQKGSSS
SENP8 conf: SENP8 (human) inhibition, single concentration confirmation; shares compounds with SENP8 block-2; purified SENP8, Nedd8-AMC/pro-Nedd8 cleavage fluorescence, 30 min; inhibition, % at 25 µM; hit rate 15% among 1,400; AID 624319; in the data active = inhibition mostly above about 39%, no sharp cut-off; inactive = mostly below about 34%
* hit, by the source's call.

Results for Cc1nc2oc3ccccc3c(=O)c2cc1C(=O)O ?
HSP90 inh: 2.4; SENP8 block-1: -3.8; SENP8 block-2: -1.3; SENP6 inh: 7.3; SENP7 block: -6.6

How did O=C(c1ccc(Cl)c(Cl)c1)c1cnc(Nc2ccccc2)s1 do in these assays?
HSP90 inh: 4.9; SENP8 block-1: 8.3; SENP8 block-2: -244.3; SENP6 inh: 1.7; SENP7 block: 9.5

How did CC(=O)OC1CCC2(C)C(=CCC3C2CCC2(C)C3CC3OC4(CCC(C)CN4)C(C)C32)C1 (stereo not given) do in these assays?
HSP90 inh: 0.9; SENP8 block-1: -7.8; SENP8 block-2: 50.9*; SENP6 inh: -7.7; SENP7 block: 4.0; SENP8 conf: 12.9

How did CCOc1[nH]n(-c2ccccc2)c(=O)c1C=Nc1ccc(C(=O)OC)cc1 do in these assays?
HSP90 inh: 2.8; SENP8 block-1: 4.5; SENP8 block-2: 53.5*; SENP6 inh: 13.3; SENP7 block: 13.3; SENP8 conf: 20.0

Results for CCN(C(=O)CSc1n[nH]c(N)n1)C1CCCCC1 ?
SENP8 block-1: 9.1; SENP8 block-2: 0.6; SENP6 inh: -6.3; SENP7 block: -5.3

Results for O=C(Nc1ccc(N2CCOCC2)cc1N1CCOCC1)c1ccc(F)cc1 ?
SENP8 block-1: 1.1; SENP8 block-2: -19.2; SENP6 inh: -10.9; SENP7 block: 8.0

How did COc1ccc(-c2[nH][nH]c(=O)c2NC(=O)c2ccccn2)cc1 do in these assays?
SENP8 block-2: 41.6*; SENP8 conf: 31.3

Results for Cc1ccc(NC(=S)NNC(=O)c2cn(C)nc2C)cc1 ?
HSP90 inh: -1.5; SENP8 block-1: 1.3; SENP8 block-2: 42.6*; SENP6 inh: 4.9; SENP7 block: 0.2; SENP8 conf: 12.2

Results for Cc1c(C#N)c(O)n(C)c(=O)c1N=Nc1ccc(S(N)(=O)=O)cc1 ?
HSP90 inh: 4.0; SENP8 block-2: 48.7*; SENP8 conf: 17.7

Results for CC(=O)c1cccc(NS(=O)(=O)N2CCCCC2)c1 ?
HSP90 inh: -2.7; SENP8 block-1: -3.0; SENP8 block-2: 41.0*; SENP6 inh: 15.0; SENP7 block: -1.3; SENP8 conf: 3.8

Results for CC(C)(C)OC(=O)N1Cc2ccccc2C[C@H]1C(=O)O ?
HSP90 inh: -1.1; SENP8 block-1: 2.8; SENP8 block-2: 40.1*; SENP6 inh: 14.6; SENP7 block: 6.0; SENP8 conf: 68.2*

What do the screens show for `O=C(O)CCC1OC(=O)C(O)=C1c1ccccc1` (stereo not given)?
SENP8 block-1: -3.5; SENP8 block-2: 40.2*; SENP6 inh: -2.8; SENP7 block: 5.1; SENP8 conf: 7.2

How did COc1ccc(NC(=O)CN2CCc3ccccc3C2)cc1 do in these assays?
SENP8 block-2: 5.9

Results for CCOc1ccc(N2C(=O)Cc3ccccc3C2=O)cc1 ?
HSP90 inh: -3.8; SENP8 block-1: 2.6; SENP8 block-2: 74.8*; SENP6 inh: 32.0; SENP7 block: 19.0; SENP8 conf: 25.6

What do the screens show for `COc1cc(/C=C/[N+](=O)[O-])ccc1OC(=O)c1cc2ccccc2oc1=O`?
HSP90 inh: 8.1; SENP8 block-1: -4.1; SENP8 block-2: -2.3; SENP6 inh: -9.0; SENP7 block: -12.7

Results for O=C(N/N=C/c1cccc([N+](=O)[O-])c1)c1nc2ccccc2c(=O)[nH]1 ?
HSP90 inh: -1.0; SENP8 block-1: 7.4; SENP8 block-2: 16.2; SENP6 inh: -3.7; SENP7 block: 5.2

Results for O=c1c2c([nH]c3ccc(Br)cc13)CCCC2 ?
SENP8 block-1: 2.9; SENP8 block-2: 1.0; SENP6 inh: -6.2; SENP7 block: 3.0

Results for Cc1[nH]n(-c2ccccc2)c(=O)c1C(=O)c1ccccc1 ?
HSP90 inh: 3.6; SENP8 block-1: -5.7; SENP8 block-2: 14.5; SENP6 inh: -3.8; SENP7 block: 4.6

What do the screens show for `Cc1ccc(C(C#N)c2ccc3c(C(F)(F)F)cc(C(F)(F)F)nc3n2)cc1` (stereo not given)?
HSP90 inh: -0.2; SENP8 block-1: 5.8; SENP8 block-2: 43.0*; SENP6 inh: -22.1; SENP7 block: -3.0; SENP8 conf: 10.9

Results for O=C(Nc1c(-c2ccc(Cl)cc2)[nH][nH]c1=O)c1ccccn1 ?
SENP8 block-2: 20.6

How did Cc1cccc(N2C(=O)C(Cl)=C(N3CCOCC3)C2=O)c1 do in these assays?
HSP90 inh: 1.8; SENP8 block-1: -4.3; SENP8 block-2: 46.1*; SENP6 inh: -0.1; SENP7 block: -12.3; SENP8 conf: 2.0

How did CCCn1c(=C(C#N)C#N)s/c(=C2\C=Cc3ccccc3N2CC)c1=O do in these assays?
HSP90 inh: 3.4; SENP8 block-2: 52.1*; SENP8 conf: 9.8

Results for COc1c(OC)c(O)c2c(=O)c(O)c(-c3ccccc3)oc2c1OC ?
HSP90 inh: -1.9; SENP8 block-1: 6.8; SENP8 block-2: 41.7*; SENP6 inh: -5.3; SENP7 block: 6.6; SENP8 conf: 5.2

Results for Cc1c(NS(=O)(=O)c2cccs2)cccc1-c1nc2cccnc2s1 ?
HSP90 inh: -1.1; SENP8 block-1: -1.2; SENP8 block-2: -136.3; SENP6 inh: 9.4; SENP7 block: -8.8

What do the screens show for `COc1cccc(-n2c(SCC(=O)NCc3cccs3)nc3ccccc3c2=O)c1`?
HSP90 inh: -5.7; SENP8 block-1: -5.2; SENP8 block-2: 12.9; SENP6 inh: -7.5; SENP7 block: 2.3

What do the screens show for `COc1ccc(C(=O)CSc2nnc(C(CO)NC(=O)c3ccc(OC)cc3)n2C)cc1` (stereo not given)?
HSP90 inh: 1.4; SENP8 block-1: 1.4; SENP8 block-2: 72.8*; SENP6 inh: -4.8; SENP7 block: 7.3; SENP8 conf: 13.1

How did COc1ccc(Nc2nnc(SCC(=O)N3CCCC3)s2)cc1 do in these assays?
HSP90 inh: -1.0; SENP8 block-1: -2.8; SENP8 block-2: 13.8; SENP6 inh: 11.8; SENP7 block: 0.0

What do the screens show for `CCCNC(=O)C1(C)CCCN(C(=O)c2cccnc2Oc2ccccc2)C1` (stereo not given)?
SENP8 block-2: 13.4

How did COc1cc2c(=O)n(Cc3ccccc3)c(=O)n(CC(=O)NCC3CCCO3)c2cc1OC (stereo not given) do in these assays?
HSP90 inh: 2.3; SENP8 block-1: 3.8; SENP8 block-2: -63.5; SENP6 inh: 10.7; SENP7 block: 5.9

What do the screens show for `COC(=O)C(C)Oc1cc(OC(C)C(=O)OC)c2c(-c3ccccc3)cc(=O)oc2c1` (stereo not given)?
HSP90 inh: -1.4; SENP8 block-1: -8.9; SENP8 block-2: 4.5; SENP6 inh: -2.1; SENP7 block: -6.6

Results for COC(=O)/C(=C/Nc1ccc(O)cc1)[N+](=O)[O-] ?
HSP90 inh: -1.5; SENP8 block-1: -30.8; SENP8 block-2: 74.4*; SENP6 inh: -6.4; SENP7 block: 17.8; SENP8 conf: 17.4

Results for CCOC(=O)/C(C#N)=C\C=C1C=CN(C)C=C1 ?
HSP90 inh: 1.5; SENP8 block-1: 2.3; SENP8 block-2: 51.7*; SENP6 inh: 9.3; SENP7 block: 11.4; SENP8 conf: 35.9
